{"source": "PubChem BioAssay (NCATS)", "note": "Inconclusive results are not listed. Unmarked numbers belong to inactive results. Activity calls are given as the source filed them. Calls come from the whole dose curve; as a rule, active = well fitted cell-killing curve with a large enough effect; inconclusive = small, poorly fitted or top-dose-only effect, or effect the other way; inactive = no such curve, though single readings can be large or run the other way. Potency is the fitted concentration of half-maximal effect."}
{"experiment": "qHTS of pediatric cancer cell lines to identify multiple opportunities for drug repurposing: Confirmatory screen for Saos-2 cells (AID 1347127); note: nearly all actives have a fitted effect of over 60% in size", "conditions": "Saos-2 osteosarcoma cell viability; series mostly up to 45.9 µM; activity change, negative = cytotoxic: at the top concentration", "source_text": "Drug repurposing or repositioning has been offered as a strategy for drug development in oncology programs. This approach has special potential for childhood cancers and other rare or orphan diseases, where the expected return on new drug development has been a disincentive to pharmaceuticals.\nIn this project we exploit the poly-pharmacology of drugs to discover new indications via phenotypic screening of a panel of 19 well-characterized cell lines derived from solid tumors seen in children and adolescents. The goal is to identify approved drugs with previously unrecognized anticancer properties that has the potential to reveal new mechanisms and biological processes involved in carcinogenesis or drug resistance. We employed a titration-based paradigm (quantitative high-throughput screening or qHTS), where all compounds were tested at multiple concentrations for their effect on cell viability. Concentration-response curves (CRCs) were derived directly from the primary screen, and both potency and efficacy values were used to identify compounds with robust bioactivity profiles. We screened the NIH Chemical Genomics Center (NCGC) Pharmaceutical Collection (NPC) and Mechanism Interrogation Plate (MIPE) small molecule collections of approved and investigational compounds against these cell lines; and measured metabolically active cells after 48 hours of compound treatment as a proxy for cell viability.\nAssay Submitter: Nathalia J. Martinez, National Center for Advancing Translational Sciences, National Institutes of Health, Rockville, MD, USA; email: natalia.martinez@nih.gov\n[1] Shen, M et al. Quantitative high-throughput phenotypic screening of pediatric cancer cell lines identifies multiple opportunities for drug repurposing. Oncotarget 2017 Dec 19;9(4):4758-4772. PMID 29435139.\nThe cells were obtained from University of North Carolina (UNC), Pediatric Preclinical Testing Program (PPT), and Coriell Institute (CI).\nqHTS cell viability assay:\nCells were assayed in growth media at a density of 500-1,000 cells/well. Five microliters of cells were dispensed into 1,536-well, white, solid-bottom, TC-treated plates (Greiner Bio One) using a multidrop dispenser and incubated at 37 degrees C, 5% CO2, under a humidified atmosphere for 5 hours. Twenty-three nanoliters of compounds and controls (neutral control DMSO or positive control bortezomib at final concentration of 2.3 µM) were subsequently transferred by Kalypsys pintool. For primary screens, the MIPE collection was tested at 11-point dilutions (final concentrations range from 0.78 nM to 46 µM) and the NPC collection at 8-point dilutions (final concentrations range from 0.59 nM to 46 µM). Compounds tested in follow-up screens were assayed at 11-point dilutions. Cells were incubated for 48 hours, followed by addition of 3 µL of CellTiter-Glo (Promega). After a 15 min incubation at room temperature, samples were analyzed for luminescence intensity using a ViewLux High-throughput CCD imager equipped with clear filters.", "units": {"activity change, negative = cytotoxic": "%"}}
{"compound": "CN(C)/N=N/c1nc[nH]c1C(N)=O", "activity change, negative = cytotoxic": 9.33}
{"compound": "COCc1c(C(C)C)nc(C(C)C)c(/C=C/[C@@H](O)C[C@@H](O)CC(=O)O)c1-c1ccc(F)cc1", "Potency": "0.0657 µM (active)"}
{"compound": "CCCCC(CC)CN=C(N)NC(N)=NCCCCCCN=C(N)NC(N)=NCC(CC)CCCC", "note": "(configuration not stated)", "Potency": "16.5 µM (active)"}
{"compound": "OC[C@H]1O[C@@H](n2cnc3c(=S)nc[nH]c32)[C@H](O)[C@@H]1O", "Potency": "4.65 µM (active)"}
{"compound": "COc1cc(C=C2CCC/C(=C\\c3ccc(O)c(OC)c3)C2=O)ccc1O", "Potency": "11.7 µM (active)"}
{"compound": "CC1(C)O[C@@H]2C[C@H]3[C@@H]4C[C@H](F)C5=CC(=O)CC[C@]5(C)[C@H]4[C@@H](O)C[C@]3(C)[C@]2(C(=O)CO)O1", "activity change, negative = cytotoxic": 8.9}
{"compound": "C[C@@H]1C[C@H]2[C@@H]3CCC4=CC(=O)C=C[C@]4(C)[C@@]3(F)[C@@H](O)C[C@]2(C)[C@H]1C(=O)CO", "activity change, negative = cytotoxic": 26}
{"compound": "Oc1ccc(O)cc1", "activity change, negative = cytotoxic": 14.8}
{"compound": "CC(=O)OCC(=O)[C@@]12N=C(C)O[C@@H]1C[C@H]1[C@@H]3CCC4=CC(=O)C=C[C@]4(C)[C@H]3[C@@H](O)C[C@@]12C", "Potency": "0.737 µM (active)"}
{"compound": "CCCCCCC[N+](CC)(CC)CCCCc1ccc(Cl)cc1", "Potency": "11.7 µM (active)"}
{"compound": "C=C1C[C@H]2[C@@H]3C=C(C)C4=CC(=O)CC[C@]4(C)[C@H]3CC[C@]2(C)[C@@]1(OC(C)=O)C(C)=O", "activity change, negative = cytotoxic": -0.346}
{"compound": "CC(=O)O[C@]1(C(C)=O)CC[C@H]2[C@@H]3C[C@H](C)C4=CC(=O)CC[C@]4(C)[C@H]3CC[C@@]21C", "activity change, negative = cytotoxic": -7.27}
{"compound": "C[C@]12CCC(=O)C=C1CC[C@H]1[C@@H]3CC[C@](O)(C(=O)CO)[C@@]3(C)C[C@H](O)[C@@]12F", "activity change, negative = cytotoxic": -2.17}
{"compound": "CC1(C)O[C@@H]2C[C@H]3[C@@H]4CCC5=CC(=O)CC[C@]5(C)[C@@]4(F)[C@@H](O)C[C@]3(C)[C@]2(C(=O)CCl)O1", "activity change, negative = cytotoxic": -1.73}
{"compound": "CC(=O)Oc1ccc(C(c2ccc(OC(C)=O)cc2)c2ccccn2)cc1", "activity change, negative = cytotoxic": 2.4}
{"compound": "CC(=O)OCC(=O)[C@@]1(OC(C)=O)[C@@H](C)C[C@H]2[C@@H]3C[C@H](F)C4=CC(=O)C=C[C@]4(C)[C@@]3(F)[C@@H](O)C[C@@]21C", "activity change, negative = cytotoxic": 4.46}
{"compound": "CCC(C(=O)OCCN(CC)CC)c1ccccc1", "note": "(configuration not stated)", "activity change, negative = cytotoxic": 1.7}
{"compound": "C[C@]12C=CC(=O)C=C1CC[C@@H]1[C@@H]2[C@@H](O)C[C@@]2(C)[C@H]1CC[C@]2(O)C(=O)CO", "activity change, negative = cytotoxic": -9.63}
{"compound": "C[C@H]1C[C@H]2[C@@H]3CCC4=CC(=O)C=C[C@]4(C)[C@@]3(Cl)[C@@H](O)C[C@]2(C)[C@@]1(O)C(=O)CO", "outcome": "inactive"}
{"compound": "O=C(CCCN1CCC(O)(c2ccc(Br)cc2)CC1)c1ccc(F)cc1", "activity change, negative = cytotoxic": -11.4}
{"compound": "NC(=O)CC[C@@H]1NC(=O)[C@H](Cc2ccccc2)NC(=O)[C@H](Cc2ccc(O)cc2)NC(=O)CCSSC[C@@H](C(=O)N2CCC[C@H]2C(=O)N[C@@H](CCCN=C(N)N)C(=O)NCC(N)=O)NC(=O)[C@H](CC(N)=O)NC1=O", "activity change, negative = cytotoxic": 0.366}
{"compound": "NC(CO)(CO)CO", "activity change, negative = cytotoxic": 24.5}
